PubChem BioAssay (NCI)
This is part of a sample that, as a whole, favours compounds with a hit. Of some 79,000 tested, about 15% had one in any assay. Cut-off read from the data, not from the text of the source: active = growth inhibition above about 70%; inactive = the rest.

How the values were obtained:
[1] = NCI Yeast Anticancer Drug Screen. Data for the rad50 strain (AID 155);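 note: 0% = growth of vehicle-only cultures of the same strain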; details: S. cerevisiae rad50 strain growth inhibition; at 50.0 µM; hits give high values
Summary of the method: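 A DNA repair-deficient yeast mutant serves as the test organism; compound-induced growth inhibition is calculated against vehicle-treated cells.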

[2] = NCI Yeast Anticancer Drug Screen. Data for the mec2-1 strain (AID 157); details: S. cerevisiae mec2-1 strain, at 50.0 µM, hits give high values
Summary of the method: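 Growth inhibition is read against vehicle-treated controls after compound exposure of the mec2-1 yeast strain, which is defective in DNA damage repair or cell cycle control.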

[3] = NCI Yeast Anticancer Drug Screen. Data for the sgs1 mgt1 strain (AID 161);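 note: 0% = growth of cultures given vehicle only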; details: S. cerevisiae sgs1 mgt1 strain, at 50.0 µM, hits give high values
Summary of the method: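 Yeast cells carrying a defined DNA-repair defect were exposed to test compounds. Growth inhibition was measured relative to vehicle-treated controls.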

[4] = NCI Yeast Anticancer Drug Screen. Data for the cln2 rad14 strain (AID 165);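 note: 0% = growth equal to vehicle treated cultures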; details: S. cerevisiae cln2 rad14 strain, at 50.0 µM, hits give high values
Summary of the method: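 Growth inhibition, relative to vehicle-treated controls, is the read-out. The test organism is a yeast strain with defined genetic alterations, cln2 rad14.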

[5] = NCI Yeast Anticancer Drug Screen. Data for the bub3 strain (AID 167); details: S. cerevisiae bub3 mutant strain, at 50.0 µM, hits give high values
Summary of the method: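 Inhibition values come from growth of compound-treated mutant yeast normalised to vehicle-treated controls.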

[6] = NCI Yeast Anticancer Drug Screen. Data for the mlh1 rad18 strain (AID 175); details: S. cerevisiae mlh1 rad18 strain growth inhibition; at 50.0 µM; hits give high values
Summary of the method: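 Cells of a genetically altered yeast strain, deficient in DNA damage repair, were treated with compound. Their growth was then compared with that of vehicle-treated cultures to give inhibition.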

Measured: growth inhibition

C#CCNC(=O)NCCCC(NC(C)=O)C(=O)NCc1ccccc1 (stereo not given)
inactive: [1] 41% | [2] -12.2% | [3] -4.65% | [4] 32.1% | [5] -5.75% | [6] -8.15%

O=c1oc(Cl)cc2oc(=O)n(-c3ccccc3)c(=O)c12
inactive: [1] 10.8% | [2] 7% | [3] 18.8% | [4] -3.15% | [5] -9.25% | [6] 9.45%

CC(=O)OCC(OC(C)=O)C(OC(C)=O)C(OC(C)=O)C1OC(=O)C(OC(C)=O)C1OC(C)=O (stereo not given)
inactive: [1] 0.5% | [2] -12% | [3] 3.8% | [4] 2.25% | [5] -0.75% | [6] 9.9%

CCNc1ccc(C)cc1
inactive: [1] 55.4% | [2] -4.1% | [3] 0.1% | [4] -14% | [5] -5.15% | [6] 33.5%

CCOC(=O)C1C(c2cc(OC)c(OC)c(OC)c2)c2cc3c(cc2OC1(C)N1CCCC1)OCO3 (stereo not given)
inactive: [1] 7.15% | [2] -0.45% | [3] -12.3% | [4] 20.5% | [5] 1.55% | [6] 22.1%

COc1ccc(C(CCOS(=O)(=O)c2ccc(Br)cc2)(c2ccc(OC)cc2)c2ccc(OC)cc2)cc1
inactive: [1] 0.9% | [2] 12.8% | [3] -13.1% | [4] -23.6% | [5] 0% | [6] 15.6%

O=C1Nc2ccccc2C1O (stereo not given)
inactive: [1] 7.15% | [2] 3.3% | [3] -37.5% | [4] -17.7% | [5] 11.1% | [6] -4.2%

C1CCC2(CC1)SCCS2
inactive: [1] 2% | [2] -18.4% | [3] -1.9% | [4] -48.9% | [5] -9.4% | [6] -10.4%

NCc1cnccn1
inactive: [1] -7.05% | [2] 10.6% | [3] -4.65% | [4] 8.45% | [5] 1.1% | [6] -1.85%

CC(O)CC1CC(=O)CCC1=O (stereo not given)
inactive: [1] 0.35% | [2] -18.1% | [3] -10.7% | [4] -29.2% | [5] -5.85% | [6] 8.3%

Cc1ccccc1I
inactive: [1] -15.2% | [2] -32.3% | [3] -3.2% | [4] 9% | [5] 0.5% | [6] 9.2%

O=c1c2ccccc2nc(-c2ccccc2)n1-c1cc(C(F)(F)F)cc(C(F)(F)F)c1
inactive: [1] -20.5% | [2] -23% | [3] 7.85% | [4] 10.8% | [5] 4% | [6] 5.95%

Cn1c(=O)c2nc(SC3CCCCC3)n(C)c2n(C)c1=O
inactive: [1] -12.7% | [2] -9.05% | [3] -9.85% | [4] -28.3% | [5] 4.5% | [6] -15.3%

CC(C)(C)c1cc(C(C)(C)C)c(P(C(O[Si](C)(C)C)=C(c2ccccc2)c2ccccc2)C(O[Si](C)(C)C)=C(c2ccccc2)c2ccccc2)c(C(C)(C)C)c1
inactive: [1] -14.7% | [2] -8.45% | [3] -3.7% | [4] 5.2% | [5] -5% | [6] 15.2%

O=[N+]([O-])c1ccc(Sc2cccs2)c([N+](=O)[O-])c1
inactive: [1] -12.8% | [2] 28.9% | [3] 18.9% | [4] 4.1% | [5] 13.9% | [6] 57%

CSC(=S)n1nc(-c2ccccc2)c(N=Nc2ccccc2[N+](=O)[O-])c1-c1ccccc1
inactive: [1] 31.6% | [2] 12.5% | [3] 20.2% | [4] -30.9% | [5] 18.6% | [6] 29.9%

CC1(C)COC(=O)OC1
inactive: [1] 17.8% | [2] 11.5% | [3] 16.4% | [4] 12.8% | [5] 14.8% | [6] 16.9%

CCSC(C(O)C(O)C(O)C(O)CO)n1cc(C)c(=O)[nH]c1=O (stereo not given)
inactive: [1] 3% | [2] 5.45% | [3] -2.85% | [4] -3.7% | [5] 4.2% | [6] -0.25%

NCCN(CCN)/[N+]([O-])=N/O
inactive: [1] 18.6% | [2] -0.2% | [3] 6.3% | [4] -1% | [5] 0.65% | [6] 16.9%

O=C1NCC(C2CC2)(C2CC2)O1
inactive: [1] 8.85% | [2] -16.9% | [3] -5.7% | [4] -34% | [5] 8.7% | [6] -21%

COc1ccc(N2C(=O)C3c4[nH]c5ccccc5c4C4CC(C)CC(C)C4C3C2=O)cc1 (stereo not given)
inactive: [1] 53% | [2] 0.65% | [3] 8.85% | [4] -25.2% | [5] 41% | [6] 14.7%

O=C(Cn1cc(I)c(C(=O)NCC(O)CO)n1)NCC(O)CO (stereo not given)
inactive: [1] -2.2% | [2] -8.7% | [3] -8.4% | [4] 26.9% | [5] -5.9% | [6] -9.25%

O=c1sc2ccccc2n1CCN(CCn1c(=O)sc2ccccc21)c1ccccc1
inactive: [1] 39.7% | [2] -7.75% | [3] 13.6% | [4] -45.5% | [5] 1.65% | [6] 14.2%

COc1cc2c(cc1OC)C1C(=O)c3c(O)cc4c(c3OC1CO2)C=CC(C)(C)O4 (stereo not given)
inactive: [1] 49.8% | [2] 10.3% | [3] 14.3% | [4] 15.3% | [5] 33.9% | [6] 36.7%

COC1=C(C(C2=C(OC)CC(C)(C)CC2=O)c2ccc3c(c2)OCO3)C(=O)CC(C)(C)C1
inactive: [1] 31.6% | [2] 7.7% | [3] -9.05% | [4] 0.3% | [5] -0.65% | [6] 11.9%

CN(C)CC(Oc1ccccc1)C(=O)c1ccccc1 (stereo not given)
inactive: [1] -3.2% | [2] -10.2% | [3] 29.8% | [4] -26.3% | [5] -16.9% | [6] -5.15%

NCCCCC(C(=O)NCC(=O)O)N(C(=O)OCc1ccccc1)C(=O)OCc1ccccc1 (stereo not given)
inactive: [1] -2% | [2] -4.6% | [3] -0.55% | [4] -33.1% | [5] -2.2% | [6] -2.05%

CCCCCCCC[N+](C)(C)CC#CC[N+](C)(C)CCCCCCCC
inactive: [1] 46.2% | [2] -14.3% | [3] 13.9% | [4] -1.65% | [5] 11.1% | [6] 44.1%

COc1cccc2c1C(=O)c1c(O)c3c(c(O)c1C2=O)CC(O)(C(C)=O)CC3OC1CC(NC(=O)C(CCCCN)NC(=O)C(N)CCN)C(O)C(C)O1 (stereo not given)
inactive: [1] 9.1% | [2] -1.15% | [3] -0.5% | [4] 12.8% | [5] 15.9% | [6] 14.6%

CCOC(=O)C(=NNc1cc(OC)c(Cl)cc1OC)C(=O)OCC
inactive: [1] 8.25% | [2] -9.95% | [3] -7.4% | [4] -25.4% | [5] 1.7% | [6] 6.05%

Cn1c2c(c3ccccc31)=NN1CCN=C1N=2
inactive: [1] 11.2% | [2] -2.95% | [3] -0.15% | [4] -28.2% | [5] 17.2% | [6] 4%

CCOc1ccc(OCC)c(NC(=O)OC(C)C)c1
inactive: [1] -6.35% | [2] -3.25% | [3] 20.3% | [4] -27.5% | [5] 47.5% | [6] 12.9%

CC(C)(C)OC(=O)N(CCCCN(CCCNC(=O)C(F)(F)F)C(=O)OC(C)(C)C)CCCNC(=O)C(F)(F)F
inactive: [1] -14.9% | [2] 4.75% | [3] -14.3% | [4] 3.15% | [5] 4.6% | [6] -32%

Cc1ccccc1[B-]12OCC[N+]1(CNC(=O)c1ccccc1O)CCO2 (stereo not given)
inactive: [1] 26% | [2] -2.1% | [3] 3.5% | [4] 16.6% | [5] 1.35% | [6] 8.5%

O=S(=O)(CS(=O)(=O)c1ccc(Br)cc1)c1ccc(Br)cc1
inactive: [1] 1.4% | [2] 33.1% | [3] -14.6% | [4] 20.8% | [5] 4.6% | [6] 12%

O=C1Nc2ccccc2/C1=N\[O-].O=C1Nc2ccccc2/C1=N\[O-].[Cu+2]
inactive: [1] -10.2% | [2] -5.5% | [3] -30.5% | [4] -0.3% | [5] -23.4% | [6] -21.1%

O=[N+]([O-])c1ccccc1S(=O)(=O)c1cc(Cl)cc2c1NCCC2
inactive: [1] 16.8% | [2] 0.15% | [3] 26.8% | [4] 9.15% | [5] 38.8% | [6] 30.9%

Cc1cc[n+](CC(=O)c2ccc(Br)cc2)cc1
inactive: [1] 22.8% | [2] 12.7% | [3] 18.4% | [4] 22.9% | [5] 4.35% | [6] 54.5%

CCCCNc1ccc2c(c1)Cc1ccccc1-2
inactive: [1] 18.9% | [2] -4.1% | [3] 15.8% | [4] 3.25% | [5] -18.8% | [6] -8.35%

CN(C)CC(CN(C)C)C(=O)c1ccc(OC2OC(CO)C(O)C(O)C2O)cc1 (stereo not given)
inactive: [1] -4.95% | [2] -3.15% | [3] -18.4% | [4] 5.15% | [5] -9.35% | [6] 2.05%
